Experimental data taken from PubChem BioAssay (Tox21).
Records with an inconclusive call do not appear. Active and inactive are the calls of the source. The call rests on the fitted dose curve; in most records, active means well fitted curve in the direction sought with a large enough effect in the repeat runs; inconclusive means weak or mixed curves; inactive means no such curve, though single readings can be large; an effect the other way counts as inactive or inconclusive.

Columns and labels:
[1] = qHTS RealTime-Glo MT Cell Viability Assay in HEK293 cells - 32 hour (AID 1224868); settings: RealTime-Glo luminescence; series mostly up to 76.8 µM; further: top concentration of the series differs between compounds; nearly all actives have a fitted effect of over 50% in size
Summary of the method: (§1)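 HEK293 cells seeded with NanoLuc/prosubstrate reagent, rested 5 h at 37 C, then dosed and kept at 37 C up to 40 h. Nonlytic real-time luminescence from viable cells read at 0, 8, 16, 24, 32 and 40 h.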

[2] = A CellTox Green Cytotoxicity Assay to monitor cytotoxicity in HEK293 cells - 0 hour (AID 1224869); settings: CellTox Green fluorescence; series mostly up to 76.8 µM; further: nearly all actives have a fitted effect of over 50% in size
Summary of the method: (§2)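 HEK293 cells premixed with CellTox Green dye were seeded at 600 cells/well and left 5 h at 37 C/5% CO2 before pin transfer of 23 nL compound in DMSO. Fluorescence from dye bound to dead-cell DNA was read during 40 h treatment.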

[3] = qHTS RealTime-Glo MT Cell Viability Assay in HepG2 cells - 40 hour (AID 1224870); settings: RealTime-Glo luminescence; series mostly up to 76.8 µM; further: nearly all actives have a fitted effect of over 50% in size
Summary of the method: (§3)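 HepG2 cells mixed with RealTime-Glo MT reagents (NanoLuc plus cell-permeant prosubstrate) were seeded at 600 cells/well, incubated 5 h at 37 C/5% CO2, then pinned with compounds in DMSO; nonlytic luminescence tracked viability during 40 h treatment.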

[4] = A CellTox Green Cytotoxicity Assay to monitor cytotoxicity in HEK293 cells - 40 hour (AID 1224871); settings: CellTox Green fluorescence; series mostly up to 76.8 µM; further: nearly all actives have a fitted effect of over 45% in size
Summary of the method: as §2

[5] = qHTS RealTime-Glo MT Cell Viability Assay in HEK293 cells - 16 hour (AID 1224872); settings: RealTime-Glo luminescence; series mostly up to 76.8 µM; further: top concentration of the series differs between compounds; nearly all actives have a fitted effect of over 50% in size
Summary of the method: as §1

[6] = qHTS RealTime-Glo MT Cell Viability Assay in HEK293 cells - 40 hour (AID 1224874); settings: RealTime-Glo luminescence, hits give low values; further: nearly all actives have a fitted effect of over 50% in size
Summary of the method: (§4)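 HEK293 cells mixed with RealTime-Glo reagents (NanoLuc plus cell-permeant prosubstrate) at 600 cells/well, preincubated 5 h at 37 C/5% CO2, then given 23 nL compound in DMSO. Nonlytic luminescence from viable cells was read at 0, 8, 16, 24, 32 and 40 h.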

[7] = A CellTox Green Cytotoxicity Assay to monitor cytotoxicity in HEK293 cells - 24 hour (AID 1224875); settings: CellTox Green fluorescence; series mostly up to 76.8 µM; further: nearly all actives have a fitted effect of over 45% in size
Summary of the method: as §2

[8] = A CellTox Green Cytotoxicity Assay to monitor cytotoxicity in HepG2 cells - 16 hour (AID 1224876); settings: CellTox Green fluorescence; series mostly up to 76.8 µM; further: nearly all actives have a fitted effect of over 45% in size
Summary of the method: (§5)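 HepG2 cells were seeded together with the CellTox Green dye at 600 cells/well, left 5 h at 37 C/5% CO2, then given compounds in DMSO. Fluorescence from dye bound to dead-cell DNA was read repeatedly over 40 h of treatment at 37 C.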

[9] = qHTS RealTime-Glo MT Cell Viability Assay in HepG2 cells - 32 hour (AID 1224877); settings: RealTime-Glo luminescence; series mostly up to 76.8 µM; further: nearly all actives have a fitted effect of over 55% in size
Summary of the method: (§6)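 HepG2 cells (600/well) were dispensed with RealTime-Glo reagents, incubated 5 h at 37 °C, then treated with compounds in DMSO for up to 40 h. Nonlytic NanoLuc luminescence reflecting viable cells was read at each stated time point.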

[10] = A CellTox Green Cytotoxicity Assay to monitor cytotoxicity in HepG2 cells - 24 hour (AID 1224878); settings: CellTox Green fluorescence; series mostly up to 76.8 µM; further: nearly all actives have a fitted effect of over 45% in size
Summary of the method: as §5

[11] = A CellTox Green Cytotoxicity Assay to monitor cytotoxicity in HepG2 cells - 40 hour (AID 1224879); settings: CellTox Green fluorescence; series mostly up to 76.8 µM; further: nearly all actives have a fitted effect of over 40% in size
Summary of the method: as §5

[12] = qHTS RealTime-Glo MT Cell Viability Assay in HEK293 cells - 0 hour (AID 1224880); settings: RealTime-Glo luminescence; series mostly up to 76.8 µM
Summary of the method: as §4

[13] = A CellTox Green Cytotoxicity Assay to monitor cytotoxicity in HEK293 cells - 32 hour (AID 1224881); settings: CellTox Green fluorescence; series mostly up to 76.8 µM; further: nearly all actives have a fitted effect of over 40% in size
Summary of the method: as §2

[14] = A CellTox Green Cytotoxicity Assay to monitor cytotoxicity in HepG2 cells - 0 hour (AID 1224882); settings: CellTox Green fluorescence; series mostly up to 76.8 µM; further: nearly all actives have a fitted effect of over 35% in size
Summary of the method: as §5

[15] = A CellTox Green Cytotoxicity Assay to monitor cytotoxicity in HepG2 cells - 32 hour (AID 1224883); settings: CellTox Green fluorescence; series mostly up to 76.8 µM; further: nearly all actives have a fitted effect of over 50% in size
Summary of the method: as §5

[16] = A CellTox Green Cytotoxicity Assay to monitor cytotoxicity in HEK293 cells - 8 hour (AID 1224884); settings: CellTox Green fluorescence; series mostly up to 76.8 µM; further: nearly all actives have a fitted effect of over 35% in size
Summary of the method: as §2

[17] = qHTS RealTime-Glo MT Cell Viability Assay in HepG2 cells - 16 hour (AID 1224885); settings: RealTime-Glo luminescence; series mostly up to 76.8 µM; further: nearly all actives have a fitted effect of over 50% in size
Summary of the method: as §6

[18] = qHTS RealTime-Glo MT Cell Viability Assay in HEK293 cells - 24 hour (AID 1224886); settings: RealTime-Glo luminescence; series mostly up to 76.8 µM
Summary of the method: as §1

[19] = qHTS RealTime-Glo MT Cell Viability Assay in HEK293 cells - 8 hour (AID 1224887); settings: RealTime-Glo luminescence; series mostly up to 76.8 µM
Summary of the method: as §4

[20] = qHTS RealTime-Glo MT Cell Viability Assay in HepG2 cells - 8 hour (AID 1224873); settings: RealTime-Glo luminescence; series mostly up to 76.8 µM; further: nearly all actives have a fitted effect of over 55% in size
Summary of the method: as §3
On the % scale 0 is the no-effect control and ±100 the full control effect.

CCCCCCC(O)CO (centres undefined)
inactive: outcome [1] | outcome [2] | outcome [3] | Potency [4] | outcome [5] | max response [6] 1.68% | Potency [7] | Potency [8] | outcome [9] | Potency [10] | Potency [11] | Potency [12] | Potency [13] | Potency [14] | Potency [15] | Potency [16] | outcome [17] | outcome [18] | outcome [19]

CCCCCCCCCCCC(C)=O
inactive: outcome [1] | outcome [2] | outcome [3] | Potency [4] | outcome [5] | max response [6] 0.63% | Potency [7] | Potency [8] | outcome [9] | Potency [10] | Potency [12] | Potency [13] | Potency [14] | Potency [15] | Potency [16] | outcome [17] | outcome [18] | outcome [19]

CCCCCCCCCCCCCCCC/C=C/C1CC(=O)OC1=O (centres undefined)
inactive: outcome [1] | outcome [2] | outcome [3] | Potency [4] | outcome [20] | max response [6] -0.0124% | Potency [7] | Potency [8] | outcome [9] | Potency [10] | Potency [11] | Potency [12] | Potency [13] | Potency [14] | Potency [15] | Potency [16] | outcome [17] | outcome [18] | outcome [19]

Cc1ccc(O)c([N+](=O)[O-])c1
inactive: outcome [1] | outcome [2] | outcome [3] | Potency [4] | outcome [20] | max response [6] -15.2% | Potency [7] | Potency [8] | outcome [9] | Potency [10] | Potency [11] | Potency [12] | Potency [13] | Potency [14] | Potency [15] | Potency [16] | outcome [17] | outcome [18] | outcome [19]

C=COCCCCO
inactive: outcome [1] | outcome [2] | outcome [3] | Potency [4] | outcome [5] | max response [6] -1.03% | Potency [7] | outcome [9] | Potency [10] | Potency [11] | Potency [12] | Potency [13] | Potency [14] | Potency [15] | Potency [16] | outcome [17] | outcome [18]

C[C@@H]1NC(=O)[C@@H](N)CNC(=O)[C@H](C2CCNC(N)=N2)NC(=O)/C(=C/NC(N)=O)NC(=O)[C@H](CNC(=O)C[C@@H](N)CCCN)NC1=O (some centres undefined)
inactive: activity change, negative = cytotoxic [1] 0.857% [at 0.29 µM] | cytotoxicity [2] 0.414% [at 0.29 µM] | activity change, negative = cytotoxic [3] 3.51% [at 0.29 µM] | cytotoxicity increase [4] 21.6% [at 0.29 µM] | viability change, negative = cytotoxic [20] 3.98% [at 0.29 µM] | max response [6] 0.0952% | activity change [7] 19.3% [at 0.29 µM, hits give high values] | cytotoxicity increase [8] -2.83% [at 0.29 µM] | activity change, negative = cytotoxic [9] 3.72% [at 0.29 µM] | cytotoxicity [10] -1.91% [at 0.29 µM] | cytotoxicity increase [11] -3.78% [at 0.29 µM] | activity change, negative = cytotoxicity [12] -3.01% [at 0.29 µM] | cytotoxicity increase [13] 19.4% [at 0.29 µM] | cytotoxicity [14] -4.92% [at 0.29 µM] | cytotoxicity increase [15] -3.17% [at 0.29 µM] | cytotoxicity increase [16] 6.36% [at 0.29 µM] | activity change, negative = cytotoxic [17] 5.82% [at 0.29 µM] | activity change, negative = cytotoxicity [18] 0.653% [at 0.29 µM] | activity change, negative = cytotoxicity [19] 0.186% [at 0.29 µM]

COc1ccc2cc(CCC(C)=O)ccc2c1
inactive: outcome [1] | outcome [2] | outcome [3] | Potency [4] | outcome [20] | max response [6] -11.3% | Potency [7] | Potency [8] | outcome [9] | Potency [10] | Potency [11] | Potency [12] | Potency [13] | Potency [14] | Potency [15] | Potency [16] | outcome [17] | outcome [18] | outcome [19]

COc1cc(NS(=O)(=O)c2ccc(N)cc2)ncn1
inactive: outcome [1] | outcome [2] | outcome [3] | Potency [4] | outcome [5] | max response [6] 7.65% | Potency [7] | Potency [8] | outcome [9] | Potency [10] | Potency [11] | Potency [12] | Potency [13] | Potency [14] | Potency [15] | Potency [16] | outcome [17] | outcome [18] | outcome [19]

CCOC(=O)CC
inactive: outcome [1] | outcome [2] | outcome [3] | Potency [4] | outcome [20] | max response [6] 19% | Potency [7] | Potency [8] | outcome [9] | Potency [10] | Potency [12] | Potency [13] | Potency [14] | Potency [15] | Potency [16] | outcome [17] | outcome [18] | outcome [19]

CC1=C(O)C(=O)CO1
inactive: outcome [1] | outcome [2] | outcome [3] | Potency [4] | outcome [5] | max response [6] 0.017% | Potency [7] | outcome [9] | Potency [10] | Potency [11] | Potency [12] | Potency [13] | Potency [14] | Potency [15] | Potency [16] | outcome [17] | outcome [18] | outcome [19]

CNC(C)=O
inactive: outcome [1] | outcome [2] | outcome [3] | Potency [4] | outcome [20] | max response [6] -0.0492% | Potency [7] | Potency [8] | outcome [9] | Potency [10] | Potency [11] | Potency [12] | Potency [13] | Potency [14] | Potency [15] | Potency [16] | outcome [17] | outcome [18] | outcome [19]
